This is a sample that favours compounds with a hit; in the whole collection about 4.3% have one here.
Anthrax LF inh2 – Bacillus anthracis LF protease inhibitors, primary screen, biochemical, multiplex microsphere, MLPCN library | Lethal factor (Bacillus anthracis), P15917 | inhibition, % at 10 µM | multiplex microsphere protease cleavage assay | 360,000 tested, 0.12% active
Target sequence (P15917 whole entry, looked up): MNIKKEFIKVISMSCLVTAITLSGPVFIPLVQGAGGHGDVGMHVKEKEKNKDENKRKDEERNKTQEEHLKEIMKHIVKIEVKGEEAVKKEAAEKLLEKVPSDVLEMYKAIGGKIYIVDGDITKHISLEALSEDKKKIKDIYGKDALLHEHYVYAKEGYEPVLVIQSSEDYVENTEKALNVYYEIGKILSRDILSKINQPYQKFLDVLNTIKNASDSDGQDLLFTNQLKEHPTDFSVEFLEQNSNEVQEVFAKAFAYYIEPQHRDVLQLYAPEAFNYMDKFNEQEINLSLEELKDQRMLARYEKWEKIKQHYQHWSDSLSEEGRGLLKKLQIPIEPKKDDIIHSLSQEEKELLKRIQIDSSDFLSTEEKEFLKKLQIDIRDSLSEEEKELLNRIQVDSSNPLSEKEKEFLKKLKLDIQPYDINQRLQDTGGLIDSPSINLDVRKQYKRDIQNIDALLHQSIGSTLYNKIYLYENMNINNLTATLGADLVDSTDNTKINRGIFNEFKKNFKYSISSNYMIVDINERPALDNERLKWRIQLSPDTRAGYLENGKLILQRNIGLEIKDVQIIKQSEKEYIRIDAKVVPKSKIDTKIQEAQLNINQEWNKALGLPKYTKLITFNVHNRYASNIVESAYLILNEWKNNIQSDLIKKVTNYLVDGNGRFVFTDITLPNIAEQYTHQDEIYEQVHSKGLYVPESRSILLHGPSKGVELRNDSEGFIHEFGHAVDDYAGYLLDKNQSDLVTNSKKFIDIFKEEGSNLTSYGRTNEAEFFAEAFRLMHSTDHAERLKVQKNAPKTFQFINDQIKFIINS
MazEF act – activators of E. coli MazEF toxin-antitoxin RNase, primary screen, biochemical, fluorescence, uHTS; Endoribonuclease toxin MazF (Escherichia coli (strain K12)), P0AE70; 350,000 tested, 0.32% active; activation, % at 20 µM; FAM/BHQ RNA-DNA oligo cleavage fluorescence, 5 h; in the data active means activation above about 50%
PfHsp40 yeast – rescue of yeast from PfHsp40 toxicity, primary screen, S. cerevisiae, ATP luminescence; S. cerevisiae expressing PfHsp40, growth rescue; growth rescue, % at 12.5 µM; 340,000 tested, 0.68% active; AID 504582, 2011; in the data active means growth rescue above about 28%, passing the limit was not always enough; inconclusive means no clear call, values can overlap the other calls;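 further: yeast W303a lacking pdr1 and pdr3 grown in galactose medium; growth measured after three days at 30 °C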
Bead autofluor – compound fluorescence in toxin protease inhibitor counterscreen; 360,000 tested, 3.1% active; compound autofluorescence counterscreen, microsphere flow cytometry; hits give high values; fluorescence intensity (test concentration not listed); in the data active means fluorescence intensity above about 16000; inconclusive means no clear call, values can overlap the other calls
BoNT A protease – BoNT/A light chain protease inhibitors, primary screen, biochemical, flow cytometry, MLPCN library; Botulinum neurotoxin type A light chain protease (Clostridium botulinum A str. ATCC 3502); multiplex microsphere protease substrate cleavage; inhibition, % at 10 µM; 360,000 tested, 0.17% active
BoNT-F LC inh – BoNT/F light chain protease inhibitors, primary screen, biochemical, flow cytometry, MLPCN library; Botulinum neurotoxin type F light chain protease (Clostridium botulinum); Multiplex microsphere protease cleavage assay; inhibition, % at 10 µM; 360,000 tested, 0.22% active; in the data active means inhibition above about 35%, passing the limit was not always enough; inconclusive means no clear call, values can overlap the other calls
Large screens that a line does not name were inactive. Unless noted, no stated cut-off is given here; in the data, active means inhibition above about 30%; inconclusive means no clear call, values can overlap the other calls; inactive means below that.

COc1cccc(OC)c1C(=O)OCC(=O)Nc1cccnc1Cl	PfHsp40 yeast 58
COc1ccc(Cl)cc1NC(=O)CN(C)C(=O)C12CC3CC(CC(Cl)(C3)C1)C2	none
CC(C)Cn1nnc2c(=O)oc3ccccc3c21	Bead autofluor 24285, BoNT A protease inconclusive
CCOc1ccccc1NC(=O)c1cc2ccccc2o1	none (no result: PfHsp40 yeast)
O=C(Nc1ccc(N2CCOCC2)cc1)c1nc2ccccc2s1	none (no result: Anthrax LF inh2, Bead autofluor, BoNT A protease, BoNT-F LC inh)
CC(C)CC(=NNC(=O)c1ccncc1)c1cc(Cl)ccc1O	none
CCc1nc(SCC(=O)c2ccc(Cl)s2)c2oc3ccccc3c2n1	Bead autofluor 16776
COc1ccccc1NC(=O)CN1CCN(Cc2ccccc2)CC1	Bead autofluor 16872
O=C(O)C1=C[C@H](c2cccs2)C[C@H](OCc2ccc(CO)cc2)O1	none
COc1cccc(S(=O)(=O)Nc2ccc3sc(C)nc3c2)c1	Bead autofluor 16651
CCn1c(C)nc2c(=O)oc3ccccc3c21	Bead autofluor 21816
CCN(CC)S(=O)(=O)c1cc(C(=O)OC(C)C(=O)NCc2ccco2)ccc1C (stereo unspecified)	none
Cc1ccc(OCCn2cc(/C=C(\C#N)C(=O)NCC3CCCO3)c3ccccc32)cc1 (stereo unspecified)	MazEF act 57
COc1ccc(-c2noc(C(C)NC(=O)c3ccco3)n2)cc1OC (stereo unspecified)	none
CCn1nc(/C=C/c2ccccc2)nc2c(=O)n(C)c(=O)nc1-2	PfHsp40 yeast 276
Cc1ccc(C(=O)Nc2ccc(CC(=O)O)cc2)o1	Bead autofluor 18362
CC1(C)CC(=O)C2=C(C1)OC(N)=C(C#N)C2c1ccccc1 (stereo unspecified)	none
C=CCCCOc1ccc(C(=O)O)cc1	Bead autofluor 21372
CCCn1[nH]cc(SC)c(=O)c1=O	Bead autofluor 16432, BoNT A protease inconclusive
c1ccc(-c2ccc(SCc3cccnc3)nn2)nc1	PfHsp40 yeast 259.4
Fc1ccc2c(c1)[C@H]1OCC[C@H]1[C@@H](c1ccco1)N2	Bead autofluor 23934
CC(NC(=O)/C=C/c1ccc(Br)cc1)c1ccccc1 (stereo unspecified)	none
COc1cccc(CNc2nc3cc(-c4cscc4C)sc3c(=O)n2C)c1	none (no result: MazEF act, PfHsp40 yeast)
CCOC(=O)c1sc(NC(=O)CSc2n[nH]c(-c3ccc(Cl)cc3Cl)n2)c(C#N)c1C	Bead autofluor 23279, BoNT A protease inconclusive
CCOC(=O)c1c(C)[nH]c(C(=O)OCC(=O)Nc2cc(Cl)ccc2OC)c1C	Bead autofluor 16877
CCO[C@H]1OC(C(=O)NCc2ccccc2)=C[C@@H](C(C)(C)C)[C@@H]1CCCO	none
CN(C)/C=C/C(=O)c1cnc(-c2cccc(Cl)c2)s1	BoNT-F LC inh 42.3
CCOC(=O)N1CCN(C(=O)CCc2ccc(S(=O)(=O)NCCc3ccccc3)cc2)CC1	Bead autofluor 22791
O=C(c1cc(-c2ccc(Cl)c(Cl)c2)on1)N1CCCCC1	none
CCC(=O)N1CCc2cc(S(=O)(=O)CCC(=O)NCc3ccccc3OC)ccc21	none
CCOC(=O)N1CCN(C(=O)c2cn(CC)c3ccc(S(=O)(=O)N4CC(C)CC(C)C4)cc3c2=O)CC1 (stereo unspecified)	none
CCC(c1nnnn1-c1ccc2c(c1)OCCO2)N1CCN(Cc2c(F)cccc2Cl)CC1 (stereo unspecified)	none (no result: MazEF act, PfHsp40 yeast)
Cc1c(Cl)cccc1NC(=O)CSc1ncnc2c1cnn2CCO	none
Cc1cc(-n2c(=O)c(C#N)cc3c(=O)n4cccc(C)c4nc32)no1	Bead autofluor 21724
O=C(CCn1c(=S)oc2ccccc21)NC1CCCCCC1	none
Fc1ccc(COc2ccc(Br)cc2CNCc2ccncc2)cc1	none
CCOC(=O)c1nn(-c2ccccc2)c2nc(-c3ccc(OC)cc3)c(C#N)c(=O)n12	none
CCOC(=O)c1c(C)[nH]c(C(=O)CSc2ccc(Cl)cc2)c1C	Bead autofluor 16362, BoNT A protease inconclusive
N#Cc1c(NC(=S)NC(=O)Cc2cccs2)sc2c1CCCCC2	Bead autofluor 20268
CCc1nc(SCCO)c2oc3ccccc3c2n1	none
Cc1nnc(N2CCCC(C(=O)Nc3cc(F)ccc3F)C2)c2nn(-c3ccccc3)c(C)c12 (stereo unspecified)	none
CCN(CC)c1ccc(S(=O)(=O)N2CCOCC2)cc1NC(=O)COC(=O)/C=C/c1ccc(C)o1	Bead autofluor inconclusive
CCOC(=O)c1c[nH]c2c(C)cc(C)cc2c1=O	Bead autofluor 20267, BoNT A protease inconclusive
c1cnc2c(c1)ccc1ncccc12	none
O=C(COC(=O)COc1ccccc1)NCc1ccc2c(c1)OCO2	none
O=S(=O)(Nc1ccc(Cc2ccncc2)cc1)c1cccs1	none
CC(=O)c1cccc(NC(=O)c2c(-c3c(F)cccc3Cl)noc2C)c1	none
COc1ccc(S(=O)(=O)Cc2ccc(C(=O)NCCCN(C)c3ccccc3)o2)cc1	Bead autofluor 22186, BoNT A protease inconclusive
Cc1ccccc1-n1c(SCc2c(C)noc2C)nnc1-c1cccnc1	MazEF act 70.1
O=C(NCCc1ccccc1)C(c1ccccc1)N(C(=O)c1csnn1)C1CC1 (stereo unspecified)	none
Nc1ccc2c(Cl)cc(Cl)cc2c1	none (no result: PfHsp40 yeast)
COc1ccc(NC(=O)N2CCCC2)cc1OC	none
CC1(c2nnc(-c3ccccc3)o2)CC(c2ccncc2)=NO1 (stereo unspecified)	none
Cc1nc(SCC(=O)NCC2CCCO2)c2cc(-c3ccccc3)sc2n1 (stereo unspecified)	none
CCOc1ccc(C(=O)NC(C(=O)NCCc2ccc(OC(F)F)cc2)C(C)C)cc1 (stereo unspecified)	none
CN(C)/C(CN1CCOCC1)=C1\N=C(c2ccccc2)OC1=O	Bead autofluor 23718
CCCCSc1nc(N)c(C#N)c(-c2cccs2)c1C#N	Bead autofluor 19876
Cc1nn(-c2ccccc2)c2c1C(c1cccs1)C(C#N)=C(N)O2 (stereo unspecified)	none
CCOC(=O)C[C@H]1c2cc(F)ccc2S(=O)(=O)N1C1CCCC1	none
CCN(CC)c1ccc(C2C(C(=O)OC)=C(C)NC(C)=C2C(=O)OC)cc1	Bead autofluor 22496
CC1CCCCC1n1c(=S)[nH]c2ccccc2c1=O (stereo unspecified)	Bead autofluor 23138
Cc1nc2c(=O)oc3ccccc3c2n1-c1ccccc1	none
